{"source": "PubChem BioAssay AID818", "about": "(SRMLSC, 2007)", "note": "Among all 140,000 compounds or so, about 2,100 (1.5%) were called active. Many of the other results were omitted from the sample, so actives are more common in it than they were. Unmarked numbers belong to inactive results.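 How the source made its calls: active means viability at or under a set limit, the compound median less 4 SD (cut at about 6% in these data); inactive means the rest.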", "data": [{"test": "primary screen for suppressors of beta-catenin knockout HCT116 cell growth, colon tumor, human (AID 818);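 further: 0% = Hyamine 1622 control at 20 µM and 100% = untreated cell control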", "details": "CellTiter-Glo, 60 h, at 10 µM, hits give low values", "values": [{"compound": "CCCCCC(=O)NC(=S)NNC(=O)c1ccc([N+](=O)[O-])cc1", "viability": "42.3%"}, {"compound": "CCOC(=O)/C(=C\\c1ccc([N+](=O)[O-])cc1)C(=O)c1cc(C(C)=O)c(Nc2ccccc2)s1", "viability": "1.71% (active)"}, {"compound": "Cc1cc(NC(=O)/C=C/C(=O)N(c2ccccc2C)C(C(=O)NC2CCCC2)c2ccc(F)cc2)no1", "note": "(configuration not stated)", "viability": "5.76% (active)"}, {"compound": "Fc1ccccc1/C=C1\\CCCC2=C1Nc1ncnn1C2c1ccccc1F", "note": "(configuration not stated)", "viability": "4.91% (active)"}, {"compound": "COc1cc2c(cc1O)C(SC)=NC(C)(C)C2", "viability": "2.29% (active)"}, {"compound": "CN(C)C(=O)c1ccc2c(c1)C1C3CCC(C3)C1C(c1ccccc1)N2", "note": "(configuration not stated)", "viability": "83.3%"}, {"compound": "Cc1cc(C)c2c(n1)sc1c(=O)n(-c3ccccc3)c(=O)[nH]c12", "viability": "95.9%"}, {"compound": "CCC(C)C(=O)Nc1cc([N+](=O)[O-])ccc1Cl", "note": "(configuration not stated)", "viability": "96.4%"}, {"compound": "CCN(/N=C/c1ccc(N(C)C)cc1)c1nc2ccccc2[nH]1", "viability": "87.6%"}, {"compound": "Cc1cc(Br)ccc1NC(=O)C1CCCO1", "note": "(configuration not stated)", "viability": "96.2%"}, {"compound": "COc1cccc2sc(NNC(=O)c3nc4ccccc4s3)nc12", "viability": "14.9%"}, {"compound": "COc1ccc(NS(=O)(=O)c2cc(NC(=O)/C=C/c3cc(OC)c(OC)c(OC)c3)ccc2N2CCCCC2)cc1", "viability": "89.5%"}, {"compound": "Cc1nc(-c2ccccc2)sc1C(=O)/C=C/c1ccccc1", "viability": "4.4% (active)"}, {"compound": "Cc1ccc(/C=N/NC(=O)C2=NNC(c3ccccc3)(c3ccccc3)C2)c(O)c1", "viability": "4.68% (active)"}, {"compound": "Cc1ccc(-c2nnc(-c3ccc(NC(=O)c4cccs4)cc3)o2)cc1", "viability": "2.05% (active)"}, {"compound": "CCN(CC)CCNCc1ccc(OCc2ccc(Cl)nc2)c(OC)c1", "viability": "96.9%"}, {"compound": "CCOC(=O)C(NC(=O)CC(C)C)(Nc1sc2c(c1C(N)=O)CCCC2)C(F)(F)F", "note": "(configuration not stated)", "viability": "97.2%"}, {"compound": "CCCCn1c(O)c(N=NC(=O)Cn2c(C(F)(F)F)nc3ccccc32)c2ccccc21", "viability": "93.1%"}, {"compound": "C=CCn1c(SCC(N)=O)nnc1-c1cc2c(s1)CCC(CC)C2", "note": "(configuration not stated)", "viability": "91.1%"}, {"compound": "Cc1cc(C)c2c3c(sc2n1)C(c1ccccc1)C(C#N)=C(N)O3", "note": "(configuration not stated)", "viability": "21.1%"}, {"compound": "CCOC(=O)NN1C(=O)c2ccccc2NC1c1ccccc1O", "note": "(configuration not stated)", "viability": "95%"}, {"compound": "Cn1cc([N+](=O)[O-])c(C(=O)Nc2cnn(Cc3ccc(F)cc3)c2)n1", "viability": "8.14%"}, {"compound": "O=C(/C=C/c1cccs1)NCc1cccnc1", "viability": "91.2%"}, {"compound": "COc1ccccc1N1CCN(Cc2nnnn2CCc2ccccc2)CC1", "viability": "82.5%"}, {"compound": "COc1ccccc1N1CCN(C(=O)C(=O)N/N=C/c2ccccc2F)CC1", "viability": "104%"}, {"compound": "COc1ccc2nc(Nc3nc4cc5c(cc4s3)OCCO5)sc2c1", "viability": "90.5%"}, {"compound": "COc1ccc(-n2c(=S)[nH]c3sc4c(c3c2=O)CCc2ccccc2-4)cc1", "viability": "81%"}, {"compound": "CCCc1nc(SCC(=O)Nc2ccc(S(=O)(=O)N(C)C)cc2)c2ccccc2n1", "viability": "72.2%"}, {"compound": "COc1cc2c(cc1OC)C(C(C)C)=NC(C)(C)C2", "viability": "95.1%"}, {"compound": "C=CCn1c(SCc2ccc(Cl)c(Cl)c2)nnc1C(CO)NC(=O)c1ccc(OC)cc1", "note": "(configuration not stated)", "viability": "90.7%"}, {"compound": "CNC(=O)/C(C#N)=C/c1c(F)cccc1Cl", "viability": "74.3%"}, {"compound": "Cc1cc(C(=O)NNC(=S)NC(C)c2ccccc2)cs1", "note": "(configuration not stated)", "viability": "88.5%"}, {"compound": "CCC(CC)C(=O)N1CC(=O)Nc2ccc(Br)cc2C1c1ccccc1", "note": "(configuration not stated)", "viability": "80.3%"}, {"compound": "CCC(C)(C(=O)Nc1ccccc1C)N(C(=O)CNC(C)=O)c1ccc(C)cc1", "note": "(configuration not stated)", "viability": "92.2%"}, {"compound": "CCCn1nc(NS(=O)(=O)c2ccccc2)c2cc3cc(C)ccc3nc21", "viability": "91.5%"}, {"compound": "Cc1ccc(S(=O)(=O)c2ccc(Cl)cc2)cc1S(=O)(=O)NC(C(=O)O)C(C)C", "note": "(configuration not stated)", "viability": "97.6%"}, {"compound": "N=c1c2c(-c3ccccc3)c(-c3ccccc3)n(Cc3ccccc3)c2ncn1CCCO", "viability": "1.54% (active)"}, {"compound": "COc1ccc(C(C(=O)NC2CCCCC2)N(C(=O)Cc2c[nH]c3ccccc23)c2ccccc2)cc1OC", "note": "(configuration not stated)", "viability": "63.4%"}, {"compound": "CCOC(=O)c1c(C)[nH]c2c1-c1ccccc1C(=O)C2=O", "viability": "1.06% (active)"}, {"compound": "O=C(Cn1nnc(-c2ccccc2)n1)N/N=C/c1ccc(-c2ccc(Cl)cc2)o1", "viability": "80.7%"}, {"compound": "c1ccc2cc3c(NCCN4CCOCC4)ccnc3cc2c1", "viability": "2.37% (active)"}, {"compound": "COc1ccc(-c2cc(C(F)(F)F)nc(SCC(=O)Nc3ccc4c(c3)OCO4)n2)cc1OC", "viability": "91.6%"}, {"compound": "Cc1ccn(CC(=O)N2N=C(C(F)F)CC2(O)C(F)F)n1", "note": "(configuration not stated)", "viability": "101%"}, {"compound": "O=C(NC1CCN(Cc2ccccc2)CC1)c1c(F)cccc1F", "viability": "93.9%"}, {"compound": "CN(C)S(=O)(=O)c1cccc(C(=O)Nc2cccnc2)c1", "viability": "97.9%"}, {"compound": "O=C(NCc1ccccc1Cl)C1CCC(CNc2c(N3CCCCC3)c(=O)c2=O)CC1", "note": "(configuration not stated)", "viability": "98.7%"}, {"compound": "C=CCn1c(CCNC(=O)c2cccs2)n[nH]c1=S", "viability": "99.3%"}, {"compound": "CN1CCN(CC(=O)Nc2sc3c(c2C#N)CCC(C(C)(C)C)C3)CC1", "note": "(configuration not stated)", "viability": "3.32% (active)"}, {"compound": "CCCCOc1ccc(C(=O)NN2CCN(C)CC2)cc1", "viability": "87.1%"}, {"compound": "COc1ccc(NS(=O)(=O)c2ccc(NC(=S)NC(=O)/C=C/c3ccc(C)cc3)cc2)nn1", "viability": "84.3%"}, {"compound": "CCN1CCCC1CNc1ncnc2c1[nH]c1ccc(F)cc12", "note": "(configuration not stated)", "viability": "82.2%"}, {"compound": "COC(C(=O)NCc1ccccc1C)c1ccccc1", "note": "(configuration not stated)", "viability": "90%"}, {"compound": "Brc1ccc(-c2csc(N/N=C/c3ccc4c(c3)OCO4)n2)cc1", "viability": "84.8%"}, {"compound": "O=C(CC(=O)Nc1ccc(Cl)c(Cl)c1)N/N=C/c1ccc(O)cc1", "viability": "81%"}, {"compound": "Cc1ccc2[nH]c(=O)c(CC=C(Cl)Cl)c(C)c2c1", "viability": "88.7%"}, {"compound": "CCN(CC)CCOc1ccc2c(c1)C(=NNC(=O)c1ccccn1)c1cc(OCCN(CC)CC)ccc1-2", "viability": "0.37% (active)"}, {"compound": "Cc1ccc(-c2nn(-c3ccccc3)cc2/C=N/NC(=O)c2ccc3c(c2)OCO3)cc1", "viability": "36.6%"}, {"compound": "CSCCC(Nc1ccc(S(=O)(=O)N2CCOCC2)cc1[N+](=O)[O-])C(=O)OCC(=O)N(C(C)C)C(C)C", "note": "(configuration not stated)", "viability": "92.2%"}, {"compound": "CC(=O)Nc1cccc(/C(C)=N/NC(=O)c2c(-c3ccccc3Cl)noc2C)c1", "viability": "54.6%"}, {"compound": "c1ccc2c(c1)CSc1sccc1C2=C1CCNCC1", "viability": "3.31% (active)"}, {"compound": "COc1ccc(NC(=S)NCc2cccs2)c(OC)c1", "viability": "96%"}, {"compound": "CC(C)(C)c1ccc(C(=O)CSc2ncn[nH]2)cc1", "viability": "94.5%"}]}]}
